# Experimental data as given in PubChem BioAssay (NCATS).
# Values joined by “and” are separate entries in the source; they are usually repeats but may differ in a detail not shown here. Equal entries are not always repeated. Inconclusive results are not listed. More than one record can exist for a structure, and the calls need not agree. Active and inactive are the calls of the source. Calls come from the whole dose curve; as a rule, active = well fitted cell-killing curve with a large enough effect; inconclusive = small, poorly fitted or top-dose-only effect, or effect the other way; inactive = no such curve, though single readings can be large or run the other way.
# Test: Viability qHTS for spleen associated tyrosine kinase inhibitor (SYKi) drug resistant MV4-11 cells (AID 1963824); note: nearly all actives have a fitted effect of over 35% in size
# Details: SYKi-resistant MV4-11 viability, CellTiter-Glo, 72 h; series mostly up to 45 µM; viability, % of control: at the top concentration
# Source text: Department of Medicine, Hematology/Oncology
# University Hospital Frankfurt, Germany.
# Trials have shown promising clinical activity of the selective SYK inhibitor entospletinib in patients with high expressing HOXA9/MEIS1 acute leukemias. As the development of resistance mechanisms is a common problem in the use of targeted drugs, we performed a chemical library screen to identify drug sensitivities in SYK inhibitor resistant AML cells. […] Glucocorticoids are potent immunosuppressants which work in part by inhibiting the transcription of cytokine genes.
# Described herein is a viability screen to look for activity in the SYK inhibitor drug resistant cell line against four NCATS compound libraries (MIPE 5.0, NPC, NPACT, and Kinase) totaling 11372 compounds. Active hits were reacquired for confirmation and further secondary assay testing.
# SEQUENCE No. (e.g., 1, 2, 3, etc.); […] (e.g., Cells, Incubation, Reagent, etc.); VALUE; DESCRIPTION.
# 1; Media; 2uL; white, solid-bottom Corning assay plate.
# 2; Compounds; 23nL; Echo acoustic dispenser.
# 3; Cell; 5uL; 500 cells per well.
# 4: Incubation; 72hr; 37 C, 5% CO2, 95% humidity.
# 5; Reagent; 3uL; CellTiter-Glo reagent (Promega).
# 6; Incubation; 10min; room temperature.
# 7; Detection; Luminescence; ViewLux plate reader (PerkinElmer).
# NOTES (numbers refer to Sequence numbers above
# 1. Quantitative high-throughput screening (qHTS) of small molecule compounds was conducted on drug resistant SYKi MV4-11 cell line.
# 2. Twenty-three nanoliter of small molecule compounds were added to each assay plates using the Echo acoustic dispenser (Beckman Coulter).
# 3. Cells were seeded into the assay plates at a final density of 500 cells in 5uL of media per well using the Multidrop Combi dispenser.
# 4. Plates were covered with stainless steel gasketed lids and incubated for 72 hours at standard cell culture conditions.
# 5. Viability was assessed by adding 3uL of CellTiter-Glo detection reagent (Promega).
# 6. Plates were covered with gasket lids and incubated for 10 minutes at room temperature.
# 7. Luminescence was measured on a ViewLux plate reader (PerkinElmer).
# Potency is the fitted concentration of half-maximal effect.
SMILES,Potency,"viability, % of control"
CCOC(=O)N1CCN(/[N+]([O-])=N/Oc2ccc([N+](=O)[O-])cc2[N+](=O)[O-])CC1,2.63 µM (active),
C=CC(=O)Nc1cccc(Nc2nc(Nc3ccccc3)ncc2C)c1,0.651 µM (active),
O=C(O)C(=O)Nc1cccc(-c2nn[nH]n2)c1,inactive,
CC(=O)OC1C(CO)OC(O[C@H]2[C@H](OC(=O)[C@]34CCC(C)(C)C[C@H]3C3=CCC5[C@@]6(C)CC[C@H](O[C@@H]7O[C@H](C(=O)O)[C@@H](O)[C@H](O[C@@H]8OC[C@@H](O)[C@H](O)[C@H]8O)[C@H]7O[C@@H]7O[C@H](CO)[C@H](O)[C@H](O)[C@H]7O)[C@@](C)(C=O)C6CC[C@@]5(C)[C@]3(C)C[C@H]4O)O[C@H](C)[C@H](OC3OC(C)C(OC4OCC(O)C(O)C4O)C(O)C3O)[C@@H]2O)C(O)C1O (stereo not given in full),,100% [at 9.25 µM] (inactive)
CC(=O)O[C@H]1[C@@H](O)[C@H](O[C@H]2[C@@H]3C=CO[C@@H](O[C@H]4O[C@@H](CO)[C@H](O)[C@@H](O)[C@@H]4O)[C@@H]3[C@@]3(CO)O[C@@H]23)O[C@@H](C)[C@@H]1OC(=O)/C=C/c1ccccc1,,88.5% [at 17.3 µM] (inactive)
Nc1nc(N)c2nc(CNc3ccc(C(=O)NC(CCC(=O)O)C(=O)O)cc3)cnc2n1 (stereo not given),0.0148 µM (active),
CCC(=O)O[C@]1(C(=O)SCF)[C@H](C)C[C@H]2[C@@H]3C[C@H](F)C4=CC(=O)C=C[C@]4(C)[C@@]3(F)[C@@H](O)C[C@@]21C,1.18 µM (active),
COc1ccc(CN2CCN(CCCSc3cc(C(C)(C)C)c(O)c(C(C)(C)C)c3)CC2)c(OC)c1OC,3.48 µM (active),
CC1=CC(=O)[C@@]2(C(C)C)C[C@@H]12,13 µM (active),
Cc1ccc(-c2nn(C(C)(C)C)c3ncnc(N)c23)cc1,8.2 µM (active),
C/C(=C(\CCO)SS/C(CCO)=C(\C)N(C=O)Cc1cnc(C)nc1N)N(C=O)Cc1cnc(C)nc1N,,110% (inactive)
COC(=O)CC(C)(O)CC(=O)OCc1ccc(O[C@@H]2O[C@H](CO)[C@@H](O)[C@H](O)[C@H]2O)cc1 (stereo not given in full),,100% [at 17.3 µM] (inactive)
CN(C)CCCOc1nn(Cc2ccccc2)c2ccccc12,inactive and 13 µM (active),
CCCC(=O)C1CCN(c2ncnc3c2CN(C(=O)c2ccc(-c4ccccc4)cc2)CC3)CC1,20.6 µM (active),
C[C@@H]1O[C@@H](O[C@H]2[C@H](OC(=O)[C@]34CCC(C)(C)C[C@H]3C3=CCC5[C@@]6(C)C[C@H](O)[C@H](O[C@@H]7O[C@H](CO)[C@@H](O[C@@H]8O[C@H](CO)[C@@H](O)[C@H](O)[C@H]8O)[C@H](O)[C@H]7O)[C@@](C)(CO)C6[C@H](O)C[C@@]5(C)[C@]3(C)C[C@H]4O)OC[C@H](O)[C@@H]2O)[C@H](O)[C@H](O)[C@H]1O[C@@H]1OC[C@@H](O)[C@H](O[C@@H]2OC[C@](O)(CO)[C@H]2O)[C@H]1O (stereo not given in full),,108% [at 9.25 µM] (inactive)
COC[C@@H](c1ccc(C(F)(F)F)cc1)N1CCN(C2(C)CCN(C(=O)c3c(C)ncnc3C)CC2)C[C@@H]1C,18.6 µM (active),
CCCC(=O)O[C@]1(C(=O)CC)CC[C@H]2[C@@H]3CCC4=CC(=O)CC[C@]4(C)[C@H]3[C@@H](O)C[C@@]21C,,56.8% (inactive)
O=S(=O)(NCC1CC1)c1ccc(Nc2nccc(N3CCCc4cc(O)ccc43)n2)cc1,0.206 µM (active),
CC1CCC2(C(=O)OC3OC(CO)C(O)C(O)C3O)CCC3(C)C(=CCC4C5(C)CCC(O)C(C)(CO)C5CCC43C)C2C1(C)O (stereo not given),,93.4% [at 17.3 µM] (inactive)
COC(=O)C[C@H]1C(C)(C)[C@H](OC(=O)C(C)C)[C@@]2(O)C(=O)[C@]1(C)C1CC[C@]3(C)C(CC(=O)O[C@H]3c3ccoc3)[C@]13O[C@@H]32 (stereo not given in full),,72% [at 17.3 µM] (inactive)

SMILES,Potency,"viability, % of control"
O=c1[nH]nc(OCCCc2ccc(Cl)cc2)c(NCc2cccnc2)c1Br,4.11 µM (active),
COC(=O)c1ccc(O)cc1,,78.3% (inactive)
C=C[C@H]1C(O[C@@H]2O[C@H](CO)[C@@H](O)[C@H](O)[C@H]2O)OC=C2C(=O)N3CCc4c([nH]c5ccccc45)[C@H]3C[C@H]21 (stereo not given in full),,92.1% [at 17.3 µM] (inactive)
CCOC(=O)c1sc(NC(=O)[C@H](C(C)C)n2c(=O)[nH]c3ccccc3c2=O)nc1C,16.4 µM (active),
c1cc(CN2CCCCC2)cc(OCCCNc2nc3ccccc3s2)c1,21.1 µM (active),
C[C@@H]1O[C@@H](O[C@H]2[C@@H]3C=CO[C@@H](O[C@@H]4O[C@H](CO)[C@@H](O)[C@H](O)[C@H]4O)[C@@H]3[C@@]3(CO)O[C@@H]23)[C@H](OC(=O)/C=C/c2ccccc2)[C@H](O)[C@H]1O,,84.7% [at 17.3 µM] (inactive)
CC1(C)OC(=O)Nc2ccc(Br)cc21,,73.4% (inactive)
O=C1[C@H](O[C@@H]2O[C@H](CO)[C@@H](O)[C@H](O)[C@H]2O)Oc2ccccc2N1O,,87.5% (inactive)
c1ccc(Nc2nc3c(s2)CCCc2[nH]ncc2-3)nc1,14.6 µM (active),
CN(C)CCN(Cc1cccs1)c1ccccn1,,77.2% (inactive)
C[C@@]12C[C@]3(O)O[C@H](O1)[C@]1(COC(=O)c4ccccc4)[C@H]3C[C@@]12O[C@@H]1O[C@H](CO)[C@@H](O)[C@H](O)[C@H]1O,,78.1% [at 17.3 µM] (inactive)
C[N+]1(C)[C@@H]2CC[C@H]1CC(OC(=O)C(O)c1ccccc1)C2 (stereo not given in full),,101% (inactive)
Cc1nc2cnc3ccc(C#Cc4cccnc4)cc3c2n1-c1ccc(C(C)(C)C#N)cc1,8.2 µM (active) and 332 nM (active),
Nc1ccn([C@H]2O[C@@H](CO)[C@H](O)[C@H]2O)c(=O)n1,1.46 µM (active),
CN(C)CCN(C)C(=O)c1ccc(NC(=O)Nc2ccc(-c3nc(N4CCOCC4)c4ccn(CC(F)(F)F)c4n3)cc2)cc1,0.0525 µM (active),
CC1(C)CC[C@]2(C(=O)O[C@@H]3O[C@H](CO)[C@@H](O)[C@H](O)[C@H]3O)CC[C@]3(C)C(=CCC4[C@@]5(C)CC[C@H](O[C@H]6O[C@H](CO)[C@@H](O)[C@H](O[C@@H]7O[C@H](CO)[C@@H](O)[C@H](O)[C@H]7O)[C@H]6O)C(C)(C)C5CC[C@]43C)[C@@H]2C1 (stereo not given in full),,95.6% [at 9.25 µM] (inactive)
CCc1c(Cl)c(O)c(Cl)c(O)c1C(=O)O[C@H]1[C@H](O)[C@H](OC)[C@H](OC/C2=C\C=C\C[C@H](O)/C(C)=C\[C@H](CC)[C@@H](O[C@@H]3OC(C)(C)[C@@H](OC(=O)C(C)C)[C@H](O)[C@@H]3O)/C(C)=C/C(C)=C/C[C@@H]([C@@H](C)O)OC2=O)O[C@@H]1C,3.99 µM (active),
O=C([O-])C[O-].[Pt+2],,98.5% (inactive)
[Cl][In]([Cl])[Cl],,83% [at 91.9 µM] (inactive)
C[C@]12CC[C@@H]3c4ccc(O)cc4CC[C@H]3[C@@H]1CC[C@@H]2O,14.8 µM (active),
